Laboratory results reported in the supplement of paper PMC12632987.

T1: USP38, Q8NB14
T1 chain: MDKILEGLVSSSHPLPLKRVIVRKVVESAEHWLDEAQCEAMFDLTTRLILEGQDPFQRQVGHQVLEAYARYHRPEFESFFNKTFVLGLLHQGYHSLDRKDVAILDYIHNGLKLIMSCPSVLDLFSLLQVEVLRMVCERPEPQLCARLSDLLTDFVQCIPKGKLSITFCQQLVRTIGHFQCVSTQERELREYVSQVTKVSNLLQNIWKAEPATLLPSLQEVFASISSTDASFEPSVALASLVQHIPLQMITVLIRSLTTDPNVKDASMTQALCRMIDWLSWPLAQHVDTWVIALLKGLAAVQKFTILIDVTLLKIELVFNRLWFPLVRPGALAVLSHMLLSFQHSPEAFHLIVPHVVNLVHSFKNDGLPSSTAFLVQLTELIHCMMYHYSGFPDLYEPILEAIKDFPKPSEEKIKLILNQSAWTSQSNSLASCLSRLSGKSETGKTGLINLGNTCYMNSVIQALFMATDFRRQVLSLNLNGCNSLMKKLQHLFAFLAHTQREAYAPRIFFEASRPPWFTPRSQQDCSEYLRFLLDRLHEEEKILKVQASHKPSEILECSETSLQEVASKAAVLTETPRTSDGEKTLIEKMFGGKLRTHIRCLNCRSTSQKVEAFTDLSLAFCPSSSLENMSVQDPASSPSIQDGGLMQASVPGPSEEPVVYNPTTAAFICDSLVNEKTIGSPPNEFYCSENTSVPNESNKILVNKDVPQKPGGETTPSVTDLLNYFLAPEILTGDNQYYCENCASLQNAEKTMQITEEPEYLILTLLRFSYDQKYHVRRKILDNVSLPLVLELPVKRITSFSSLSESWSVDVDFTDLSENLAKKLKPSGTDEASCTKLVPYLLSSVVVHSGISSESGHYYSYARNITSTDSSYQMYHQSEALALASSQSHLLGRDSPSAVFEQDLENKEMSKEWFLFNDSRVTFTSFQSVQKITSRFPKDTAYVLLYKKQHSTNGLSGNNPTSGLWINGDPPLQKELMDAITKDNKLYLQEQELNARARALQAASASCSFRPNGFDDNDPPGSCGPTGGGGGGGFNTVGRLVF

B1: usp_38_diff_out_17_26_244 (protein)
chain: SAEERNKKARELLEELKREAEKGLEEIRKLIEAGKFEEARKKLDELVTEVTERMLEILELAADNPELMEEALAAYDEISDAIAAAYRELQEARRAAAAAA
B2: usp_38_diff_out_18_14_266 (protein)
chain: SEELDEALVKNLETLKKDVKENTERVIKLLRKNKDDPERVKRIYERAKRNLEGVKKYAEEVLKEAEKRGWKKTVKAAKELLKEVEEAKKKIEEEYKKVME
B3: usp_38_diff_out_18_14_258 (protein)
chain: SAELEEATISNLKLLKEDVKKETERVIRLLEKNKDDPERVKRIYERAQRDLAGVETYAKEVLEEAKKNGWEEKEKAAKELLEEVDKAKEEIEKKVKEVLA
B4: usp_38_diff_out_18_14_257 (protein)
chain: SKELTEATISNLKSLKEDVKEDTERVIRLLEKNKDDPERVKRIYERAKRNLAGVEKYAKEVLKEAKENGDEELAKAAEELLKAVEEARERIEEEVKRVLA
B5: usp_38_diff_out_17_26_243 (protein)
chain: SAEEKRKKARELLKKLKEESEKALEEIKKLIKEGKFEEAEKLLEETVKKVTETTLEILELAADDPELVEEVLEAYDEISDKLAQAYKELQKAKKEAAAKA
B6: usp_38_diff_out_18_14_255 (protein)
chain: SEELEKATISNLNSLKEDVKKDTERVIKLLEKNKDDPERVKRITERANRNLAGVRTYAEEVLKEAEEKGWEEVKKAAEELLKTVDEAKKKIEEKVKEVLA
B7: usp_38_diff_out_18_14_269 (protein)
chain: SAELAAAKVSNLKTLKEDVERDTERVIRLLEANRDDPERVRRIHERALRNLEGVRKYAEEVKEEAEKEGDKETVKAAEELLKKIEEARRRIDARYAEVMA
B8: usp_38_diff_out_18_14_260 (protein)
chain: SEELKEATISNLKSLKEDVKEDTERVIRLLKARKDDPEQVKRIYERAKRNLEGVKTYAEEVLKEAEEEGWEELKKAAEELLKEIEEAEKKIEAEVKEVLA
B9: usp_38_diff_out_18_14_273 (protein)
chain: SEERREALLSNLKSLKKDVKEYTKRVLKLLEKNKNDPERVKRIYERAKRNLAGVKAYAEEVLKEAKEEGDEETLKAAEELIKEAKEAEEKIKKKVEEVLK
B10: usp_38_diff_out_18_14_271 (protein)
chain: SEELAAALQSNLESLERAVREDTERVIRLLEKNRDDPERVKRIVERAERDLAGVEAYAQEVLREARAAGDAATQEAAERLLEEARRAREEIRRKAEEVLA
B11: usp_38_diff_out_18_14_268 (protein)
chain: SEELAEAEVSNLKTLERDVKEDTERVIRLLRKNKDDPERVKRIYERAKRDLAGVRAYAEEVKRRAEEEGWEEVVAAAERLLKTIDEARKRIEEEYKRVME
B12: usp_38_diff_out_18_14_259 (protein)
chain: SEELTEALISNLESLKEDVKKDTERVIRLLEKRKDDPEQVKRIKERFERDLAGVEKYAKEVLEEAKKEGNEKLAKAAEELLKTVEAARKEVEEKVAKVLA
B13: usp_38_diff_out_18_14_263 (protein)
chain: SEELAQADIDALNLLKKDVEEDTERVIRLLEKSKDDPERVKRIYERALRNLAGVKKYAEEVKKEAEERGNEETIKAANELLKTIEEAKKRLEEKYKEVMK
B14: usp_38_diff_out_18_14_262 (protein)
chain: SEELAQADIDALNLLKEDVKKDTERKIRLLKKAKDDPELVKRIYERAKRNLEGVRTYAEEIKKRAEEAGDEETIKAAEELLKEIEEAEKKLEEAYKEVMA
B15: usp_38_diff_out_18_121_253 (protein)
chain: EAEKLAEEALKLAEKLKELSEELLKAIKEGDLEKAEKLKKEMEELLKELGRKYLELRDLRAEHPEETKELLKEVEKKANEAIDKYEKAERAYFEFLAEQA
B16: usp_38_diff_out_17_60_247 (protein)
chain: SAEAEEIIERLKKRLEELEKRLEELEKRFEEAKKKGDKEELEKLLKEAKELIDEIADLLVELAKNSELIDPETFLELADRASELADRAFKLKQEIEKELA

Target: T1, USP38, Q8NB14
Assay: median log2 fold change of GCK-ALFA target abundance (FLAG IP / Myc IP barcode read proportion) (log2 ratio); each designed protein is fused to an ALFA-tag nanobody in HEK293 cells to bring the named protein to FLAG-tagged glucokinase (GCK); Myc marks an untargeted standard; higher = target protein stabilised (more abundant)
Conditions: target protein: 3xFLAG-MCP-GCK-ALFA reporter; HEK293 landing pad (RPLP)
In short: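 Binders fused to an ALFA nanobody were recombined as a library into HEK293 landing-pad cells, which were induced with 2 μg mL^−1 doxycycline and then transfected to express a FLAG-tagged target and a Myc-tagged standard. After 48 h, circular RNA barcodes recovered by anti-FLAG and anti-Myc immunoprecipitation of lysates were reverse transcribed, amplified and sequenced. Each binder's target abundance is the median log2 ratio of FLAG to Myc barcode read proportions, from barcodes present at ≥10^−7 in both replicates, binders carrying ≥3 barcodes per replicate, a 10^−6 pseudocount and pooled replicates.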

Binder | median log2 fold change
B1 | -0.152
B2 | -0.521
B3 | 0.144
B4 | 0.0724
B5 | -0.0758
B6 | 0.0514
B7 | 0.153
B8 | 0.0949
B9 | -1.06
B10 | -0.0538
B11 | -0.0262
B12 | -0.00381
B13 | 0.123
B14 | 0.391
B15 | -1.1
B16 | 0.108
